Measured potencies and affinities stand elsewhere. Active and inactive are the calls of the source.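 Rule for the calls: active = signal-lowering compounds whose fitted half-maximal concentration is at or below twice the top tested dose in every run; inconclusive = runs disagree, flat 30 to 70% inhibition, or poor curve fit; inactive = the rest.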
Each compound was assayed against Protein S100-A4 (Homo sapiens) (UniProt P26447) (assay: S100A4-myosin IIA binding inhibitor potency, dose response, biochemical, fluorescence polarization, cherry-picked hits (AID 687001;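 note: 0% = DMSO neutral control wells and -100% = TFP positive control wells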)). Conditions: FP, S100A4/TAMRA-myosin IIA peptide binding; series mostly up to 11 µM.
Protein S100-A4 (Homo sapiens), sequence (P26447 whole entry, looked up): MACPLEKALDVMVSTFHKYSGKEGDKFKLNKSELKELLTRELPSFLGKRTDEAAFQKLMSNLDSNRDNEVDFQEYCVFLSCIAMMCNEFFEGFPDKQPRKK

outcome, inactive:
Cc1cccc2sc(NC(=O)C3CCN(C(=O)c4ccco4)CC3)nc12, CC(C)[C@@H]1C=C(C(=O)O)O[C@H](OCCCCO)C1, COCCNC(=O)C1CCCN(Cc2ccc(C(C)C)cc2)CC1 (centres undefined), CCOC(=O)c1cc(C)sc1/N=C/C1C(=O)CCCC1=O, COc1ccccc1NC(=O)N1CC(=O)N2[C@H](CO)[C@H](c3ccc(-c4ccc(F)cc4)cc3)[C@@H]2C1, O=C(Nc1ccccc1F)N1C[C@@H]2[C@H](c3ccccc31)[C@@H](CO)N2C(=O)C1CCCC1, Nn1c(SCc2ccccc2F)nnc1-c1cccnc1, CC(=O)Nc1ccc(NC(=O)C(C)OC(=O)CCCN=C2NS(=O)(=O)c3ccccc32)cc1 (centres undefined), CN1CCCCN2[C@@H](CO)[C@@H](c3ccc(C#CC4(O)CCCC4)cc3)[C@@H]2C1, CN1CCN(S(=O)(=O)c2cccc(C(=O)NC3CCCC3)c2)CC1, COc1ccccc1[C@H]1C(c2ccc(F)cc2)=NN(c2ccccc2)[C@@H]1CO, Cc1ccc(S(=O)(=O)NCCC(=O)NCc2ccccn2)cc1, O=C(Nc1ccccc1)N1CCCCN2[C@H](CO)[C@H](c3ccc(C#Cc4ccccn4)cc3)[C@H]2C1, C[C@@H]1CN([C@@H](C)CO)C(=O)c2cccc(NC(=O)C3CCOCC3)c2O[C@@H]1CN(C)Cc1ccc(C(=O)Nc2ccccc2N)cc1, O=C(NCc1ccccc1)c1cc(C2CCCCN2S(=O)(=O)c2ccccc2)on1 (centres undefined), O=C(C[C@@H]1CC[C@@H](NC(=O)Cc2cccnc2)[C@H](CO)O1)Nc1ccc(-c2ccccc2)cc1, CCS(=O)(=O)c1nc(S(=O)(=O)c2ccc(C)cc2)c(NCCCN2CCCC2=O)s1, CS(=O)(=O)Nc1cccc(C2=NN(C(=O)c3ccc(F)cc3)C(c3cccs3)C2)c1 (centres undefined), CCC(c1nc2ccccc2[nH]1)n1c(-c2cccnc2)nc2ccccc21 (centres undefined), O=C(C[C@@H]1C=C[C@@H](NS(=O)(=O)c2cccc(F)c2)[C@@H](CO)O1)NCc1ccc2c(c1)OCO2, C[C@H](CO)N1C[C@H](C)[C@@H](CN(C)CC2CC2)OCc2cnnn2CCCC1=O, CO[C@@H]1CN(C)C(=O)c2ccc(NC(=O)c3ccc4c(c3)OCO4)cc2OC[C@@H](C)N(Cc2ccc3c(c2)OCO3)C[C@H]1C, CC(C)CC(=O)Nc1c2c(nn1-c1ccc(F)cc1)CS(=O)C2 (centres undefined), C[C@@H]1CN([C@@H](C)CO)C(=O)c2cc(NC(=O)c3ccncc3)ccc2O[C@@H]1CN(C)Cc1ccncc1, CCOC(=O)N1CCN(S(=O)(=O)c2ccc(C)c(C(=O)NC3CCCCC3)c2)CC1, Oc1cccc(-c2sc3ccccc3c2-c2ccc(OCCN3CCCCC3)cc2)c1, Cc1noc(C)c1NC(=O)N(C)C[C@H]1Oc2c(NC(=O)CCCCCC(=O)Nc3ccccc3N)cccc2C(=O)N([C@@H](C)CO)C[C@H]1C, COc1ccc(NC(=O)CN(C)C(=O)C2CC(=O)N(c3ccc4c(c3)OCCO4)C2)cc1 (centres undefined), CC(=O)N(C)C[C@@H]1Oc2cc(C#CCC(C)C)ccc2S(=O)(=O)N([C@H](C)CO)C[C@@H]1C, C[C@@H]1CN([C@H](C)CO)S(=O)(=O)c2ccc(C#CCN(C)C)cc2O[C@@H]1CN(C)CC1CC1, COc1cccc(NC(=O)N(C)C[C@H]2Oc3cc(C#CC4(O)CCCC4)ccc3S(=O)(=O)N([C@H](C)CO)C[C@H]2C)c1, COc1cc(/C=C/C(=O)OCC(=O)N2c3ccccc3NC(=O)C2(C)C)cc(OC)c1OC, COc1ccc(C(C)(O)c2nc(-c3cccs3)cs2)cc1 (centres undefined), CCn1c(=S)sc2c(=O)n(CC(=O)Nc3ccc(C(C)=O)cc3)c(C)nc21, CN(C)C(=O)c1ccc(-c2ccc([C@@H]3[C@@H](CO)N4CCCCN(CC5CC5)C[C@@H]34)cc2)cc1, COc1ccc(NC(=O)N(C)C[C@H]2Oc3c(NC(=O)NC4CCCCC4)cccc3C(=O)N([C@H](C)CO)C[C@H]2C)cc1, CCC(=O)N1C[C@@H]2[C@H](c3ccccc31)[C@@H](CO)N2C(=O)CC, C/C=C/c1ccc([C@H]2[C@@H](CO)N(C(=O)Nc3ccccc3F)[C@H]2C#N)cc1

Activity change, negative = inhibition, inactive:
CN(C)c1ccc(/C=C(\C#N)C(=O)OCC(=O)N(C)C2CCS(=O)(=O)C2)cc1 (centres undefined) 128% [at 2.6 µM]

— PubChem BioAssay AID687001 (Broad Institute, 2013)
